Measurements taken from ChEMBL document CHEMBL3988442, “University of Dundee, Small-Polar-MMV Screening Library” (2021).

target: T1, Aspartate--tRNA(Asp/Asn) ligase (Mycobacterium tuberculosis (strain ATCC 25618 / H37Rv)) (UniProt P9WFW3); experiment: Assay for Asp RNA synthetase-1 from Mycobacterium tuberculosis; format: functional; design: scale not given: in the data most compounds retested in dose-response had high values; conditions: 30 µM
T1 sequence (whole entry): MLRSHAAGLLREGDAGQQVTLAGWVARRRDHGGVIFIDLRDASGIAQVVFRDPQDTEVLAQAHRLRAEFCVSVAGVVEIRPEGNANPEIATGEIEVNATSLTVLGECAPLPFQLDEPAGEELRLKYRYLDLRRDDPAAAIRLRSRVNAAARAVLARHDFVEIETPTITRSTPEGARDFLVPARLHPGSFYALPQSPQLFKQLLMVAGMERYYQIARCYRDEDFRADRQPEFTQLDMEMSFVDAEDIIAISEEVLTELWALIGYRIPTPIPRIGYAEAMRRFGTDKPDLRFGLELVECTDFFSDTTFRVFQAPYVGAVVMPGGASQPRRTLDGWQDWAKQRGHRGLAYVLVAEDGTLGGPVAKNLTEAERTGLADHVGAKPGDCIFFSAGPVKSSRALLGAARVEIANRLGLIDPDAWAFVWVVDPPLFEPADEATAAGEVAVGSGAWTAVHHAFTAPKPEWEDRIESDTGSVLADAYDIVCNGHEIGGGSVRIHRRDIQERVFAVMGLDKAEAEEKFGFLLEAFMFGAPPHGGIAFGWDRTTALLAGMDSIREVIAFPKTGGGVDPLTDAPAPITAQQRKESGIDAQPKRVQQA

Compound | Percent Effect [%]
CCc1nc(C2CCCN2CC(=O)Nc2c(C)n[nH]c2C)no1 (stereo not given) | -2.31
CCn1nc(C(C)C)cc1C(=O)NCCCOC | -1.73
CCn1cc2c(n1)C(COC)CN(C(=O)COc1ccccc1C)C2 (stereo not given) | 2.12
CCOc1ccccc1OC1CCN(C(=O)c2ccc(=O)[nH]n2)CC1 | -5.79
Cc1nn(C)c(N2CCOCC2)c1CNCc1ccc(Cl)s1 | 5.1
Cc1cnc(N)c(C(=O)C2CCN(C(=O)c3ccccc3F)CC2)c1 | -1.9
Cc1cnc(NC(=O)N2CCCC2)s1 | 1.37
Cc1ccc(C(=O)N2CCN(CC(O)c3ccc(F)cc3)CC2)s1 (stereo not given) | 0.567
Cc1cnc(CN(C)C2CCN(CC(=O)N(C)c3nccs3)C2)o1 (stereo not given) | -1.66
O=C(Nc1cc(F)ccc1OCC1CCCO1)c1ccc(O)nc1 (stereo not given) | 5.1
Cc1cc(=O)n(CC(=O)NCC2CCCO2)c(-c2ccc(F)cc2)n1 (stereo not given) | 5.94
COc1ccc2nnc(CCCC(=O)NCCC3=CCCCC3)n2n1 | 0.319
CN(C)C(=O)N1CCN(C(=O)C(c2ccccc2F)N(C)C)CC1 (stereo not given) | 0.752
COc1cccc(N2CCN(CCC(=O)NC3CCCC3)CC2)c1 | 1.95
CC(O)(CN1CCC2(CC1)OCCO2)c1cccc(C(F)(F)F)c1 (stereo not given) | 1.23
Cn1cc(CN2CCCC3(CCN(Cc4cccnc4)C3=O)C2)cn1 (stereo not given) | -1.18
Cc1ccc(CN2CC[C@H]3[C@@H]2CCC(=O)N3CCN2CCCC2)s1 | 2.78
Cn1c(C2CC2)nc2c1CCN(CC(=O)Nc1nncs1)C2 | 7.07
COc1ccc(C2CC(=O)Nc3c2nc2n3CCCC2)cc1OC (stereo not given) | 0.342
Cc1ccc(S(=O)(=O)N2C[C@@H]3C[C@@H](NC(=O)C(C)(C)C)[C@@H]3C2)cc1 | 1.47
